# System: Perkinsus marinus PRA240
# Test: ATP content (proliferation) relative to DMSO control; higher = more parasite growth (less inhibition)
# Details: 20 µM; 4 days
# Experimental: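 Perkinsus marinus PRA240 trophozoites (2-5x10^6 cells/ml, 100 µl, 96-well) were exposed once to MMV Malaria Box compounds at 20 µM (0.1% DMSO) in triplicate. ATP content (ATPlite bioluminescence) was read at day 4 post-exposure and normalised to DMSO + cells control wells (100% activity). Compounds were identified by joining plate and well to the Malaria Box list.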
row,SMILES,ATP content [%]
1,CCOC(=O)c1c(C)n(-c2ccccc2)c2ccc(OC(=O)c3cc(OC)c(OC)c(OC)c3)cc12,141
2,CC(C)(C)c1ccc(C(=O)Nc2c3c(nn2-c2cccc(Cl)c2)CSC3)cc1,147
3,Cc1cc(N2CCCC2)nc(Nc2ccc(NC(=O)CCc3ccccc3)cc2)n1,119
4,COc1ccccc1CNC(=O)C1c2ccccc2C(=O)N(CC(C)C)C1c1cccs1 (stereo unspecified),111
5,COCCNC(=O)c1ccc(OC2CCN(Cc3ccc(F)c(F)c3)CC2)c(Cl)c1,86.4
6,CN(C)c1ccc(N=Cc2ccc(N3CCOCC3)cc2)cc1,108
7,CN1CCN(c2nc(Nc3ccc(O)cc3)nc3ccccc23)CC1,114
8,CC1CCN(Cc2c(O)ccc3cc(-c4nc5ccccc5s4)c(=O)oc23)CC1,124
9,CC1CCCCN1CCCNC(=O)c1ccc2c(c1)sc1nc(-c3ccc(F)cc3)cn12 (stereo unspecified),133
10,Cc1cc(N2CCN(C3CCCC3)CC2)n2c(nc3ccccc32)c1C#N,161
11,COc1ccc(CCN2C(=O)c3[nH]nc(-c4cc(Cl)c(C)cc4O)c3C2c2ccccc2F)cc1 (stereo unspecified),91.4
12,Cc1ccc(Cl)cc1N1CCN(CCCNC(=O)C2CCN(c3nc4ccccc4[nH]3)CC2)CC1,87.1
13,COc1ccc(C(=O)C(CCC(CNC(C)(C)C)C(=O)c2ccc(OC)cc2)CNC(C)(C)C)cc1 (stereo unspecified),120
14,CC(=O)c1ccc(NC(=O)CSc2nc(-c3ccccc3Cl)ns2)cc1,125
15,O=C(Nc1cccc(C2=NCCN2)c1)Nc1cccc(C2=NCCN2)c1,128
16,Brc1ccc(Nc2nc3ccccc3nc2Nc2ccc(Br)cc2)cc1,18.3
